Experimental data as given in article PMC7862700, “An all-to-all approach to the identification of sequence-specific readers for epigenetic DNA modifications on cytosine”.

These sequences were tested against T1, ETV7 (Homo sapiens, UniProt Q9Y603 1-341) (assay: DAPPL (digital affinity profiling via proximity ligation, sequencing); 10 mM Tris-HCl pH 7.5, 50 mM NaCl, 1 mM DTT, 4% glycerol, room temperature, 30 min; GST-TFs on glutathione beads, 16-mer random dsDNA library, 0.1% formaldehyde crosslink after washing; high values mean tight binding). Conditions: protein: recombinant; tags: N-terminal GST; dsDNA, one strand shown.
T1 sequence: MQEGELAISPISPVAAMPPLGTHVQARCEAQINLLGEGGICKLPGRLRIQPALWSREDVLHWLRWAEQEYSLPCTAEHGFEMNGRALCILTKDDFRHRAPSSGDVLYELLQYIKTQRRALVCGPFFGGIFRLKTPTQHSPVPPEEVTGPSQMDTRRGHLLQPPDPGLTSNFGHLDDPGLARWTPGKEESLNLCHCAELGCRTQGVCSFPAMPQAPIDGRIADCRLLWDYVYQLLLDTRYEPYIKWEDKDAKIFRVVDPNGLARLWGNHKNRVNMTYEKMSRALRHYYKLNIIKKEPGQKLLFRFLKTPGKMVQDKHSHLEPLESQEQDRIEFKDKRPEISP
Method in brief: (§1)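 Yeast served to express human transcription factors as GST fusions, which were then captured on glutathione beads and labelled with DNA barcodes. Pooled with a tag-only sample, they were incubated with 200 nmole of a 16-mer random double-stranded DNA library for 30 min at room temperature in Tris/NaCl/DTT/glycerol buffer, washed, crosslinked with 0.1% formaldehyde, ligated by proximity, amplified by PCR and sequenced. Dividing each hexamer's read frequency for a factor by its frequency for the tag-only sample gives the binding signal.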

Compared with CTGATG, CCCGGA is higher in binding signal: 1.64 fold enrichment (6-mer frequency, TF over GST control) for the first, 2.48 fold enrichment (6-mer frequency, TF over GST control) for the second.

Going from TATGTG to ACCCGC, the binding signal rises from 1.04 fold enrichment (6-mer frequency, TF over GST control) to 1.18 fold enrichment (6-mer frequency, TF over GST control).

First: CTCACC
Second: CCGTAT
The binding signal of the first is lower: 1.06 fold enrichment (6-mer frequency, TF over GST control) for the first, 1.09 fold enrichment (6-mer frequency, TF over GST control) for the second.

Going from CTCACT to TTCATC, the binding signal falls from 1.56 fold enrichment (6-mer frequency, TF over GST control) to 1.25 fold enrichment (6-mer frequency, TF over GST control).

First: CTAACG
Second: CACACA
The binding signal of the first is higher: 1.26 fold enrichment (6-mer frequency, TF over GST control) for the first, 1.1 fold enrichment (6-mer frequency, TF over GST control) for the second.

Going from TATTGC to CGCTGC, the binding signal falls from 1.36 fold enrichment (6-mer frequency, TF over GST control) to 1.03 fold enrichment (6-mer frequency, TF over GST control).

Compared with ACTGCA, CACATT is higher in binding signal: 1.07 fold enrichment (6-mer frequency, TF over GST control) for the first, 1.18 fold enrichment (6-mer frequency, TF over GST control) for the second.

Compared with ACCGGA, CGGATG is lower in binding signal: 2.74 fold enrichment (6-mer frequency, TF over GST control) for the first, 1.41 fold enrichment (6-mer frequency, TF over GST control) for the second.

Going from ACTTGG to GAATTC, the binding signal rises from 1.2 fold enrichment (6-mer frequency, TF over GST control) to 1.32 fold enrichment (6-mer frequency, TF over GST control).

First: CGCCGA
Second: TGCAAA
The binding signal of the first is lower: 1.05 fold enrichment (6-mer frequency, TF over GST control) for the first, 1.09 fold enrichment (6-mer frequency, TF over GST control) for the second.

First: AAAAAC
Second: CTTTCT
The binding signal of the first is lower: 1.29 fold enrichment (6-mer frequency, TF over GST control) for the first, 1.46 fold enrichment (6-mer frequency, TF over GST control) for the second.

Compared with TGGTCC, ATTCAA is higher in binding signal: 1.18 fold enrichment (6-mer frequency, TF over GST control) for the first, 1.19 fold enrichment (6-mer frequency, TF over GST control) for the second.

Compared with CTTACA, CTTGCA is higher in binding signal: 1.23 fold enrichment (6-mer frequency, TF over GST control) for the first, 1.28 fold enrichment (6-mer frequency, TF over GST control) for the second.

First: GATATG
Second: TCACAT
The binding signal of the first is lower: 1.07 fold enrichment (6-mer frequency, TF over GST control) for the first, 1.3 fold enrichment (6-mer frequency, TF over GST control) for the second.

Going from CTGGTC to TATTAG, the binding signal falls from 1.15 fold enrichment (6-mer frequency, TF over GST control) to 1.03 fold enrichment (6-mer frequency, TF over GST control).

Compared with ACGCTG, TGTACG is lower in binding signal: 1.16 fold enrichment (6-mer frequency, TF over GST control) for the first, 1.09 fold enrichment (6-mer frequency, TF over GST control) for the second.

Going from CTTTTA to CCCCGC, the binding signal falls from 1.42 fold enrichment (6-mer frequency, TF over GST control) to 1.19 fold enrichment (6-mer frequency, TF over GST control).

First: TTTCTG
Second: GTTTTA
The binding signal of the first is higher: 1.39 fold enrichment (6-mer frequency, TF over GST control) for the first, 1.23 fold enrichment (6-mer frequency, TF over GST control) for the second.

Compared with CCGATC, GCCTTT is lower in binding signal: 1.31 fold enrichment (6-mer frequency, TF over GST control) for the first, 1.18 fold enrichment (6-mer frequency, TF over GST control) for the second.

In the case of TTCTTG, the binding signal is reported as 1.48 fold enrichment (6-mer frequency, TF over GST control).

These sequences were tested against T2, ELF5 (Homo sapiens, UniProt Q9UKW6-2 1-255) in the same assay as above. Conditions: protein: recombinant; tags: N-terminal GST; dsDNA, one strand shown.
T2 sequence: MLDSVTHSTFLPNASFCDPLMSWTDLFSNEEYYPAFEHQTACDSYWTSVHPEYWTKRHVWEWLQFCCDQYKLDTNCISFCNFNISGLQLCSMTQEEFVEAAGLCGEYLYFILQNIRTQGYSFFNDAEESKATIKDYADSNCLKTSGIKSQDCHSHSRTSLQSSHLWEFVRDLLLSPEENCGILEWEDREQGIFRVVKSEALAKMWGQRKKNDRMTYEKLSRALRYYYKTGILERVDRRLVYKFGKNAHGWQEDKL
Method in brief: as §1

Going from CTGATG to CCCGGA, the binding signal rises from 1.64 fold enrichment (6-mer frequency, TF over GST control) to 3.77 fold enrichment (6-mer frequency, TF over GST control).

Going from TATGTG to ACCCGC, the binding signal rises from 1.01 fold enrichment (6-mer frequency, TF over GST control) to 1.25 fold enrichment (6-mer frequency, TF over GST control).

Compared with CTCACC, CCGTAT is higher in binding signal: 1.15 fold enrichment (6-mer frequency, TF over GST control) for the first, 1.31 fold enrichment (6-mer frequency, TF over GST control) for the second.

Compared with CTCACT, TTCATC is lower in binding signal: 1.54 fold enrichment (6-mer frequency, TF over GST control) for the first, 1.23 fold enrichment (6-mer frequency, TF over GST control) for the second.

Going from CTAACG to CACACA, the binding signal falls from 1.12 fold enrichment (6-mer frequency, TF over GST control) to 1.06 fold enrichment (6-mer frequency, TF over GST control).

Going from TATTGC to CGCTGC, the binding signal falls from 1.27 fold enrichment (6-mer frequency, TF over GST control) to 1.07 fold enrichment (6-mer frequency, TF over GST control).

Going from ACTGCA to CACATT, the binding signal rises from 1.01 fold enrichment (6-mer frequency, TF over GST control) to 1.13 fold enrichment (6-mer frequency, TF over GST control).

First: ACCGGA
Second: CGGATG
The binding signal of the first is higher: 3.2 fold enrichment (6-mer frequency, TF over GST control) for the first, 1.75 fold enrichment (6-mer frequency, TF over GST control) for the second.

First: ACTTGG
Second: GAATTC
The binding signal of the first is lower: 1.16 fold enrichment (6-mer frequency, TF over GST control) for the first, 1.32 fold enrichment (6-mer frequency, TF over GST control) for the second.

Going from CGCCGA to TGCAAA, the binding signal falls from 1.1 fold enrichment (6-mer frequency, TF over GST control) to 1.05 fold enrichment (6-mer frequency, TF over GST control).

Going from AAAAAC to CTTTCT, the binding signal rises from 1.3 fold enrichment (6-mer frequency, TF over GST control) to 1.5 fold enrichment (6-mer frequency, TF over GST control).

Going from TGGTCC to ATTCAA, the binding signal rises from 1.19 fold enrichment (6-mer frequency, TF over GST control) to 1.24 fold enrichment (6-mer frequency, TF over GST control).

Going from CTTACA to CTTGCA, the binding signal rises from 1.35 fold enrichment (6-mer frequency, TF over GST control) to 1.36 fold enrichment (6-mer frequency, TF over GST control).

GATATG and TCACAT are the same in binding signal: 1.14 fold enrichment (6-mer frequency, TF over GST control) for the first, 1.14 fold enrichment (6-mer frequency, TF over GST control) for the second.

First: CTGGTC
Second: TATTAG
The binding signal of the first is higher: 1.17 fold enrichment (6-mer frequency, TF over GST control) for the first, 1.06 fold enrichment (6-mer frequency, TF over GST control) for the second.

First: ACGCTG
Second: TGTACG
The binding signal of the first is lower: 1.09 fold enrichment (6-mer frequency, TF over GST control) for the first, 1.14 fold enrichment (6-mer frequency, TF over GST control) for the second.

Going from CTTTTA to CCCCGC, the binding signal falls from 1.21 fold enrichment (6-mer frequency, TF over GST control) to 1.07 fold enrichment (6-mer frequency, TF over GST control).

First: TTTCTG
Second: GTTTTA
The binding signal of the first is higher: 1.42 fold enrichment (6-mer frequency, TF over GST control) for the first, 1.09 fold enrichment (6-mer frequency, TF over GST control) for the second.

Going from CCGATC to GCCTTT, the binding signal rises from 1.1 fold enrichment (6-mer frequency, TF over GST control) to 1.3 fold enrichment (6-mer frequency, TF over GST control).

With TTCTTG the binding signal was 1.39 fold enrichment (6-mer frequency, TF over GST control).

What follows are sequences tested against T3, ETV3 (Homo sapiens, UniProt P41162-2 1-143) in the same assay as above. Conditions: protein: recombinant; tags: N-terminal GST; dsDNA, one strand shown.
T3 sequence: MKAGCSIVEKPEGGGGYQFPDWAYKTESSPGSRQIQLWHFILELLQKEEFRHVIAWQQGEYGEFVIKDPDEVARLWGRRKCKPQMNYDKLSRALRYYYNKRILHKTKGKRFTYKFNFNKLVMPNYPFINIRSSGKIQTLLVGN
Method in brief: as §1

Compared with CTGATG, CCCGGA is higher in binding signal: 1.74 fold enrichment (6-mer frequency, TF over GST control) for the first, 3.23 fold enrichment (6-mer frequency, TF over GST control) for the second.

Compared with TATGTG, ACCCGC is higher in binding signal: 1.09 fold enrichment (6-mer frequency, TF over GST control) for the first, 1.28 fold enrichment (6-mer frequency, TF over GST control) for the second.

Going from CTCACC to CCGTAT, the binding signal rises from 1.14 fold enrichment (6-mer frequency, TF over GST control) to 1.38 fold enrichment (6-mer frequency, TF over GST control).

First: CTCACT
Second: TTCATC
The binding signal of the first is higher: 1.5 fold enrichment (6-mer frequency, TF over GST control) for the first, 1.26 fold enrichment (6-mer frequency, TF over GST control) for the second.

First: CTAACG
Second: CACACA
The binding signal of the first is higher: 1.17 fold enrichment (6-mer frequency, TF over GST control) for the first, 1.1 fold enrichment (6-mer frequency, TF over GST control) for the second.

First: TATTGC
Second: CGCTGC
The binding signal of the first is higher: 1.41 fold enrichment (6-mer frequency, TF over GST control) for the first, 1.13 fold enrichment (6-mer frequency, TF over GST control) for the second.

Going from ACTGCA to CACATT, the binding signal falls from 1.17 fold enrichment (6-mer frequency, TF over GST control) to 1.12 fold enrichment (6-mer frequency, TF over GST control).

Compared with ACCGGA, CGGATG is lower in binding signal: 3.45 fold enrichment (6-mer frequency, TF over GST control) for the first, 1.75 fold enrichment (6-mer frequency, TF over GST control) for the second.

First: ACTTGG
Second: GAATTC
The binding signal of the first is lower: 1.2 fold enrichment (6-mer frequency, TF over GST control) for the first, 1.35 fold enrichment (6-mer frequency, TF over GST control) for the second.

Compared with CGCCGA, TGCAAA is lower in binding signal: 1.16 fold enrichment (6-mer frequency, TF over GST control) for the first, 1.06 fold enrichment (6-mer frequency, TF over GST control) for the second.

Compared with AAAAAC, CTTTCT is higher in binding signal: 1.2 fold enrichment (6-mer frequency, TF over GST control) for the first, 1.52 fold enrichment (6-mer frequency, TF over GST control) for the second.

Going from TGGTCC to ATTCAA, the binding signal rises from 1.28 fold enrichment (6-mer frequency, TF over GST control) to 1.37 fold enrichment (6-mer frequency, TF over GST control).

Compared with CTTACA, CTTGCA is higher in binding signal: 1.29 fold enrichment (6-mer frequency, TF over GST control) for the first, 1.45 fold enrichment (6-mer frequency, TF over GST control) for the second.

Compared with GATATG, TCACAT is higher in binding signal: 1.12 fold enrichment (6-mer frequency, TF over GST control) for the first, 1.21 fold enrichment (6-mer frequency, TF over GST control) for the second.

Going from CTGGTC to TATTAG, the binding signal falls from 1.24 fold enrichment (6-mer frequency, TF over GST control) to 1.05 fold enrichment (6-mer frequency, TF over GST control).

Compared with ACGCTG, TGTACG is lower in binding signal: 1.26 fold enrichment (6-mer frequency, TF over GST control) for the first, 1.1 fold enrichment (6-mer frequency, TF over GST control) for the second.

Compared with CTTTTA, CCCCGC is lower in binding signal: 1.4 fold enrichment (6-mer frequency, TF over GST control) for the first, 1.14 fold enrichment (6-mer frequency, TF over GST control) for the second.

First: TTTCTG
Second: GTTTTA
The binding signal of the first is higher: 1.3 fold enrichment (6-mer frequency, TF over GST control) for the first, 1.21 fold enrichment (6-mer frequency, TF over GST control) for the second.

Going from CCGATC to GCCTTT, the binding signal rises from 1.25 fold enrichment (6-mer frequency, TF over GST control) to 1.33 fold enrichment (6-mer frequency, TF over GST control).

For TTCTTG, the binding signal was 1.47 fold enrichment (6-mer frequency, TF over GST control).
